# Inconclusive results are not listed. The source made the active and inactive calls. How the source made its calls, unless noted: active means hit-call score of the fitted dose curve at least 0.9, where 1 is the maximum; inactive means score below 0.9.
# Experiment: STM_H9_OrnCyssISnorm_ratio: Stemina devTOX quickPredict H9 human embryonic stem cell (hESC)-based Assay for Ornithine (ORN):Cystine (CYSS) Ratio (AID 2283714; active means hit-call score of the fitted dose curve at least 0.9, where 1 is the maximum)
# Outline: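 Steps: H9 hESCs in pluripotent state dosed 72h, medium plus compound renewed every 24h; conditioned medium from the final 24h deproteinized in 40% acetonitrile; ORN and CYSS quantified by UPLC-HRMS with C13 spike-ins; ratio relative to vehicle.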
Structure (SMILES),AC50,outcome
Cn1sccc1=O,10.8 µM (active),
C=Cc1ccc(O)c(OC)c1,81 µM (active),
CC(C)(C)c1ccc(O)c(O)c1,76.2 µM (active),
CC1=CC(=O)c2ccccc2C1=O,11.8 µM (active),
Oc1c(Cl)cc(Cl)cc1Sc1cc(Cl)cc(Cl)c1O,,inactive

# Experiment: CEETOX_H295R_MTT_cell_viability: Viability Assessment in the CeeTox HT-H295R MTT Assay (AID 2283718);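 on AC50: curve fitted both ways so AC50 may mark viability loss or gain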
# Outline: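 MTT reduction (0.5 mg/ml, 4 h at 37 C; absorbance at 570 and 650 nm) gave viability as background-corrected percent change versus controls. H295R cells had 48 h forskolin (10 uM) prestimulation, then 48 h chemical exposure at 0.1% DMSO.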
Structure (SMILES),outcome,AC50
COc1cc([N+](=O)[O-])ccc1N,inactive,
C[C@]12CC[C@@H]3c4ccc(O)cc4CC[C@H]3[C@@H]1C[C@@H](O)[C@@H]2O,,91.7 µM (active)
C/C=C/C(=O)C1=C(C)CCCC1(C)C,inactive,
CC(C)(C)c1ccc(O)c(O)c1,inactive,
Cc1cccc2c1ccc1ccccc12,inactive,
Oc1cc2ccccc2cc1O,inactive,
COc1cccc(O)c1,inactive,
Clc1ccc(Nc2nnc(Cc3ccncc3)c3ccccc23)cc1,inactive,
CC(C)CCOCCC(C)C,inactive,
CC(C)(c1ccc(Oc2ccc(N)cc2)cc1)c1ccc(Oc2ccc(N)cc2)cc1,inactive,
CCCCCc1ccc(O)cc1,inactive,
c1cc[nH]c1,inactive,
CCCCCC(C)OC(=O)COc1ccc(Cl)c2cccnc12 (centres undefined),inactive,
O=C(NCc1ncc(C(F)(F)F)cc1Cl)c1c(Cl)cccc1Cl,inactive,

# From PubChem BioAssay (EPA / NIEHS)
